This passage reports Potency and viability change, negative = cytotoxic results from PubChem BioAssay (Tox21).

Results filed as inconclusive are left out. Where a call stands in place of a potency, no number is given. A number with no mark means an inactive call. Active and inactive are the calls of the source. The call rests on the fitted dose curve; in most records, active means well fitted cell-killing curve with a large enough effect in the repeat runs; inconclusive means weak or mixed curves, or effect the other way; inactive means flat fitted curve, though single readings scatter.
Potency means the concentration at half of the fitted maximal effect.

A short description of this assay: cAMP Responsive Elements (CRE) small molecule antagonists, cell-based qHTS assay: qHTS cell viability counter screen (AID 2060913). Further: nearly all actives have a fitted effect of over 40% in size. The settings on record: CRE-bla HEK293T viability, CellTiter-Glo luminescence, 5 h; series mostly up to 92.4 µM. An excerpt:
U.S. Tox21 Program National Center for Advancing Translational Sciences [NCATS] Division of Preclinical Innovation [DPI] U.S. Environmental Protection Agency [EPA] National Institutes of Environmental Health Sciences [NIEHS] National Toxicology Program [NTP] U.S. Food and Drug Administration [FDA] Tox21 Assay Overview: CREB (cyclic-AMP Responsive Element Binding Protein) is a cellular transcription factor. It binds to certain DNA sequences called cAMP Responsive Elements (CRE) and regulates the transcription of the genes. […] This cell line can be used to find agonists/antagonists of the cyclic AMP signaling pathway. The activation of the report gene under culture conditions can be detected by fluorescence intensity. This cell line has been used to screen the Tox21 10K compound library to identify agonists that induce oxidative stress. The cytotoxicity of the Tox21 compound library against the CRE-bla cell line was tested in parallel by measuring the cell viability using CellTiter-Glo assay (Promega, Madison, WI) in the same wells.
Tox21 Assay Protocol Summary: CRE-bla Hek 293T cells were suspended in assay medium (DMEM containing 10% dialyzed FBS, 0.1 mM NEAA, 1 mM sodium pyruvate and 25 mM HEPES) and dispensed at 2,000 cells/4 uL /well into 1536-well black wall/clear bottom plates using a Multidrop Combi (ThermoFisher Scientific, Waltham, MA) dispenser. After the assay plates were incubated at 37 C/5% CO2 for 18 hrs, 23 nL of compounds dissolved in DMSO, positive controls or DMSO only was transferred to the assay plate by a pintool workstation (Kalypsys, San Diego, CA), followed by addition of 1 uL of 1.25uM NKH477 (0.25 uM as final concentration) in assay medium using a Flying Reagent Dispenser (Aurora Discovery, San Diego, CA). The plates were incubated at 37 C and 5% CO2 for 3 hrs. Then 1 uL of LiveBLAzer B/G FRET substrate (Invitrogen, Carlsbad, CA) was added to each well using Bioraptr Flying Reagent Dispenser (FRD, Aurora Discovery, San Diego, CA). The plates were incubated at room temperature for 2 h, then fluorescence intensities were measured using an Envision plate reader (PerkinElmer, Shelton, CT) at Excitation 405nm, Emission 460nm and 530nm. The % activity was determined from the ratio of 460nm/530nm. For cell viability readout that measures cytotoxicity, 4 uL /well of CellTiter-Glo reagent was added into the assay plates using Bioraptr FRD. After 30 min incubation at room temperature, the luminescence intensity in the assay plates was measured using a ViewLux (PerkinElmer, Shelton, CT) plate reader.
For the molecule `Nc1ccc(S(N)(=O)=O)cc1`, the Potency entry was “inactive”. With `CC12CCCC=C1C(=O)OC2=O` (stereo not given), the Potency entry is “inactive”. In the case of `CCC(C)N` (stereo not given), the Potency entry was “inactive”. For the molecule `CC(C)=NNC(N)=S`, the Potency entry is “inactive”. For `C#CC(O)CCC` (stereo not given), the Potency entry is “inactive”. In the case of `CC(C)CCCCCCN`, the Potency result is “inactive”. On to `CCOCCn1c(N2CCCN(C)CC2)nc2ccccc21`, for which the Potency entry is “inactive”. `FC(F)(F)C(F)(F)C(F)(F)C(F)(F)C(F)(F)C(F)(F)C(F)(F)C(F)(F)C(F)(F)C(F)(F)F`: the viability change, negative = cytotoxic is 10.4% [at 8.39 µM]. Regarding `Cc1ccc2c(ccc3ccccc32)c1`, the Potency result was “inactive”.

Turning to `O=C(O)CCc1nc(-c2ccccc2)c(-c2ccccc2)o1`, the Potency entry is “inactive”. Same read-out and setting: under `Cc1ccccc1N=Nc1ccc(N=Nc2c(O)ccc3ccccc23)c(C)c1` stands “inactive”. Still for that read-out and setting: the entry for `CCN(CC)c1ccc(C=O)c(O)c1` is “inactive”; for `CO[Si](OC)(c1ccccc1)c1ccccc1` it is “inactive”; for `O=C(O)c1ccccc1C(c1ccc(O)cc1)c1ccc(O)cc1` it is “inactive”. Take `Cc1ccc(S(=O)(=O)NC(=O)NN2CCCCCC2)cc1`: the Potency result was “inactive”. Take `CC1=CC(C)(C)Nc2ccccc21`: the Potency result was “inactive”. Turning to `CCCCCCC#CC(=O)OC`, the Potency entry is “inactive”. The same measure, in the same setting: the entry for `C=C(C)C(=O)OCC(C)(C)COC(=O)C(=C)C` is “inactive”. Turning to `NC(=O)N(O)[C@@H]1C=C[C@H](Oc2cccc(Oc3ccc(F)cc3)c2)C1`, the Potency entry was “inactive”. On to `CCCCC(=O)O`, for which the Potency result is “inactive”.

For the molecule `Cc1ccc(N)cc1S(=O)(=O)O`, the Potency entry was “inactive”. With `COc1cc(OC)cc(OC)c1`, the Potency result was “inactive”. With `CSc1ccc2c(c1)N(CCC1CCCCN1C)c1ccccc1S2` (stereo not given), the Potency is 60.9 µM (active). Take `C[C@H](CCC(=O)NCC(=O)O)[C@H]1CC[C@H]2[C@@H]3[C@H](O)C[C@@H]4C[C@H](O)CC[C@]4(C)[C@H]3C[C@H](O)[C@]12C`: the Potency result was “inactive”.

With `CC(C)OCCO`, the Potency entry was “inactive”. Take `O=S(=O)(O)c1ccc2ccccc2c1`: the Potency result is “inactive”. In the case of `CCCCCCCC(C)=O`, the Potency result was “inactive”. In the case of `COc1ccccc1OC(=O)Oc1ccccc1OC`, the Potency result is “inactive”.

Turning to `CC(C)(O)C(=O)O`, the Potency entry is “inactive”.

In the case of `O=C(O)CSCC(=O)NC1CCSC1=O` (stereo not given), the Potency entry was “inactive”. `CCCCCCCCOc1ccc(C(=O)c2ccccc2)c(O)c1`: the Potency entry is “inactive”.

As for `CCOc1ncc(F)c(=O)[nH]1`, the Potency result is “inactive”. Still for that read-out and setting: the entry for `CCC1CCCCC1` is “inactive”; for `CCC(=O)OCc1ccc(OC)cc1` it is “inactive”. For `CC/C=C\CCCCCCCCCCOC(C)=O`, the Potency result is “inactive”.

Regarding `NC(N)=NC(=O)Cc1c(Cl)cccc1Cl`, the Potency result is “inactive”. On to `Cc1cccc(C(=O)O)c1[N+](=O)[O-]`, for which the Potency entry is “inactive”.

As to `CCN(CC)CCOC(=O)C(c1ccccc1)C1CCCCC1` (stereo not given), the Potency result was “inactive”. As for `O=C1CCCc2c1cc1ccc3cccc4ccc2c1c34`, the Potency result was “inactive”. In the case of `CC1(C)C(=O)N(Cl)C(=O)N1Br`, the Potency entry was “inactive”.
